In PubChem BioAssay (NCI):
This is part of a sample that, as a whole, favours compounds with a hit. Of some 79,000 tested, about 15% had one in any assay. Calls of active or inactive are those of the source. Cut-off read from the data, not from the text of the source: active = growth inhibition above about 70%; inactive = the rest.

Assays:
[1] = NCI Yeast Anticancer Drug Screen. Data for the wt1 strain (AID 149);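 note: 0% = growth of vehicle-treated wt1 cultures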; details: S. cerevisiae wt1 strain (SPY 50644) growth inhibition, active compounds read high
Method in brief: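 Measured: growth of wt1 yeast under compound versus vehicle treatment, reported as inhibition.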

[2] = NCI Yeast Anticancer Drug Screen. Data for the rad50EPP+ strain (AID 151);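 note: 0% = growth of vehicle-treated control cultures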; details: S. cerevisiae rad50 mutant strain, active compounds read high
Method in brief: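 In this screen, rad50EPP+ yeast were exposed to compounds. Growth inhibition was scored against vehicle-treated controls.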

[3] = NCI Yeast Anticancer Drug Screen. Data for the mgt1 strain (AID 153); details: S. cerevisiae mgt1 mutant growth inhibition, active compounds read high
Method in brief: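 mgt1 strain exposed; growth vs vehicle control recorded as inhibition.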

[4] = NCI Yeast Anticancer Drug Screen. Data for the rad50 strain (AID 155);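 note: 0% = growth of vehicle-only cultures of the same strain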; details: S. cerevisiae rad50 strain growth inhibition, active compounds read high
Method in brief: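 Growth of the mutant yeast was measured after compound exposure and referenced to vehicle-treated cultures.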

[5] = NCI Yeast Anticancer Drug Screen. Data for the mec2-1 strain (AID 157); details: S. cerevisiae mec2-1 strain, active compounds read high
Method in brief: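 Vehicle-treated cultures served as reference for growth inhibition of compound-exposed mec2-1 yeast.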

[6] = NCI Yeast Anticancer Drug Screen. Data for the rad14 strain (AID 159);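 note: 0% = growth of vehicle-treated control cultures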; details: S. cerevisiae rad14 strain growth inhibition, active compounds read high
Method in brief: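 Here, inhibition of yeast growth was measured after compound exposure, using a strain with a genetic defect in DNA damage repair and vehicle-treated cultures as the reference.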

[7] = NCI Yeast Anticancer Drug Screen. Data for the sgs1 mgt1 strain (AID 161);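 note: 0% = growth of cultures given vehicle only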; details: S. cerevisiae sgs1 mgt1 strain, active compounds read high
Method in brief: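 Read-out: growth inhibition vs vehicle controls. Cells: mutant yeast strain deficient in DNA damage repair.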

[8] = NCI Yeast Anticancer Drug Screen. Data for the cln2 rad14 strain (AID 165);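 note: 0% = growth equal to vehicle treated cultures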; details: S. cerevisiae cln2 rad14 strain, active compounds read high
Method in brief: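 Each compound was tested on cln2 rad14 yeast. Inhibition of growth was calculated against vehicle-exposed controls.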

[9] = NCI Yeast Anticancer Drug Screen. Data for the bub3 strain (AID 167); details: S. cerevisiae bub3 mutant strain, active compounds read high
Method in brief: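 Whole-cell yeast assay. The mutant strain was incubated with compounds, and growth inhibition was determined by comparison with vehicle-treated cells.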

[10] = NCI Yeast Anticancer Drug Screen. Data for the wt2 strain (AID 169);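 note: 0% = growth of vehicle-treated yeast cultures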; details: S. cerevisiae wt2 strain growth inhibition, active compounds read high
Method in brief: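 Inhibition of yeast growth was determined after compound treatment, normalised to controls receiving only vehicle.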

[11] = NCI Yeast Anticancer Drug Screen. Data for the mlh1 strain (AID 171);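 note: 0% = growth of vehicle-treated control cultures of the same strain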; details: S. cerevisiae mlh1 strain growth inhibition, active compounds read high
Method in brief: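 Vehicle-normalised growth inhibition of a repair- or checkpoint-altered yeast strain following compound treatment.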

[12] = NCI Yeast Anticancer Drug Screen. Data for the sgs1 strain (AID 173);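 note: 0% = growth of vehicle-only control cultures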; details: S. cerevisiae sgs1 mutant, active compounds read high
Method in brief: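 Screen format: yeast with repair or checkpoint alterations, compound exposure, growth read relative to vehicle.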

[13] = NCI Yeast Anticancer Drug Screen. Data for the mlh1 rad18 strain (AID 175); details: S. cerevisiae mlh1 rad18 strain growth inhibition, active compounds read high
Method in brief: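 Vehicle-treated cultures served as the reference for growth inhibition in a yeast strain carrying DNA damage repair alterations exposed to each compound.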

[14] = NCI Yeast Anticancer Drug Screen. Data for the rad18 strain (AID 177); details: S. cerevisiae rad18 mutant growth inhibition, active compounds read high
Method in brief: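 Test articles were incubated with altered yeast defective in DNA damage repair. Results are given as inhibition of growth versus vehicle.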

[15] = at 5.0 µM (retest, dose inferred, filed as 0.5)
[16] = at 50.0 µM (retest, dose inferred, filed as 5.0)

Measured: growth inhibition

c1ccc2c(c1)sc1c3cnccc3ccc21
inactive: [1]; at 1.2 µM -1% | [1]; at 3.7 µM 14% | [1]; at 11.0 µM 23% | [1]; at 33.0 µM 22% | [1]; at 100.0 µM 23% | [2]; at 1.2 µM 36% | [2]; at 3.7 µM 46% | [2]; at 11.0 µM 55% | [2]; at 100.0 µM 65% | [3]; at 1.2 µM 1% | [3]; at 3.7 µM -1% | [3]; at 11.0 µM 0% | [3]; at 33.0 µM -3% | [3]; at 100.0 µM 3% | [4]; at 1.2 µM 12% | [4]; at 3.7 µM 36% | [4]; [15] 35% | [4]; at 11.0 µM 64% | [5]; at 1.2 µM 4% | [5]; at 3.7 µM 2% | [5]; [15] -34% | [5]; at 11.0 µM 3% | [5]; at 33.0 µM 8% | [5]; [16] -20% | [5]; at 50.0 µM 47.4% | [5]; at 100.0 µM 12% | [6]; at 1.2 µM 4% | [6]; at 3.7 µM 15% | [6]; at 11.0 µM 37% | [6]; at 33.0 µM 32% | [6]; at 100.0 µM 29% | [7]; [15] -55% | [7]; [16] -34% | [7]; at 50.0 µM 23.6% | [8]; [15] -39% | [8]; [16] -26% | [8]; at 50.0 µM 33% | [9]; at 1.2 µM 13% | [9]; at 3.7 µM 15% | [9]; [15] -35% | [9]; at 11.0 µM 24% | [9]; at 33.0 µM 34% | [9]; [16] -8% | [9]; at 50.0 µM 44.9% | [9]; at 100.0 µM 39% | [10]; at 1.2 µM 8% | [10]; at 3.7 µM 14% | [10]; at 11.0 µM 25% | [10]; at 33.0 µM 36% | [10]; at 100.0 µM 32% | [11]; at 1.2 µM -9% | [11]; at 3.7 µM -1% | [11]; at 11.0 µM 2% | [11]; at 33.0 µM 10% | [11]; at 100.0 µM 9% | [12]; at 1.2 µM -8% | [12]; at 3.7 µM -10% | [12]; at 11.0 µM 3% | [12]; at 33.0 µM 9% | [12]; at 100.0 µM 8% | [13]; [15] -171% | [13]; [16] -49% | [13]; at 50.0 µM 45.5% | [14]; at 1.2 µM -8% | [14]; at 3.7 µM 1% | [14]; at 11.0 µM -1% | [14]; at 33.0 µM -2% | [14]; at 100.0 µM 13%
active: [2]; at 33.0 µM 73% | [4]; at 33.0 µM 74% | [4]; [16] 74% | [4]; at 50.0 µM 94.3% | [4]; at 100.0 µM 73%
